# Experimental data taken from the supplement of paper PMC7156485.
# Several values for one entry are separate records, joined by “and”; a condition that tells them apart may be missing. Equal entries are not always repeated. ± gives the standard deviation of the averaged measurements.
# What was measured:
# Details in all cases: concentration: 10 µM; 24 h
# HCC1569 [1] = experiment: cell number relative to DMSO (% of DMSO); higher = more cells (less growth inhibition / toxicity)
# Outline: (§1)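 After 24 h at 37 °C with compounds at 10 µM, in triplicate, HCC1569 and TDF cells were fixed with 3.7% formaldehyde. Immunostaining used a rabbit anti-H1.0 antibody and an AlexaFluor 647 secondary, with DAPI, and six fields per well were imaged at ×10. H1.0 nuclear intensity or cell number is presented as percent of the plate control, from the median of replicates, with HCC1569 values smoothed for positional effects.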
# TDF [2] = experiment: as above
# Outline: as §1
# TDF [3] = experiment: H1.0 immunofluorescence intensity relative to DMSO (% of DMSO); higher = stronger H1.0 induction, active = 120 or more
# Outline: as §1
# HCC1569 [4] = experiment: H1.0 immunofluorescence intensity relative to DMSO (% of DMSO); higher = stronger H1.0 induction, active = 140 or more
# Outline: as §1
# 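Throughout, for H1.0 immunofluorescence intensity relative to DMSO: TDF is a line of transformed human dermal fibroblasts of mesenchymal origin.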
# 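Throughout, for cell number relative to DMSO: TDF denotes transformed human dermal fibroblasts of mesenchymal origin.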
Compound,cell number (HCC1569 [1]),cell number (TDF [2]),H1.0 immunofluorescence intensity (TDF [3]),H1.0 immunofluorescence intensity (HCC1569 [4])
"Cn1c(=O)c2[nH]c(C3CCCC3)nc2n(C)c1=O [8-Cyclopentyl-1,3-dimethylxanthine]",97.7,99.4,98.6 (inactive),102 (inactive)
"CC=C1C2C=C(C)CC1(N)c1ccc(=O)[nH]c1C2 (single isomer, unassigned; (-)) [(-)-Huperazine]",98.2,100,98.9 (inactive),84.1 (inactive)
C=C1C(=CC=C2CCCC3(C)C2CCC3C(C)CCCC(C)(C)O)CC(O)CC1O (stereo unspecified) [Calcitriol],102,100,98.2 (inactive),112 (inactive)
NS(=O)(=O)c1cc(C(=O)O)c(NCc2ccco2)cc1Cl [Furosemide],101 ± 1.2,110 ± 1.9,91 (inactive),100 (inactive)
O=C(Nc1ccccc1)c1cc([N+](=O)[O-])ccc1Cl,98.3,90.5,100 (inactive),97.9 (inactive)
CC(C)(C)NCC(O)c1ccc(O)c(CO)c1 (stereo unspecified) [Salbutamol],99.7,99.3,95.9 (inactive),101 (inactive)
CN1CC(O)C(O)C(O)C1CO (stereo unspecified) [N-Methyl-1-deoxynojirimycin],53,57,109 (inactive),185 (active)
CC12CCC(=O)C=C1CCC1C2C(O)CC2(C)C1CCC2(O)C(=O)CO (stereo unspecified) [Hydrocortisone],98.68 ± 0.34,102 ± 9.9,86.3 (inactive),105 (inactive)
C[N+](C)(C)CCOC(=O)CCC(=O)OCC[N+](C)(C)C [Succinylcholine],100,101,99.9 (inactive),101 (inactive)
Cl.Cl.OCCN1CCN(CCC=C2c3ccccc3Sc3ccc(C(F)(F)F)cc32)CC1 [cis-(Z)-Flupenthixol dihydrochloride],86.1,102,102 (inactive),125 (inactive)
COc1cc2ncnc(Nc3ccc(O)cc3)c2cc1OC,100,115,89 (inactive),96.6 (inactive)
Cc1c(CC(C)(C)C(=O)O)n(Cc2ccc(Cl)cc2)c2ccc(F)cc12,107,86.5,105 (inactive),99.6 (inactive)
O=S(=O)(NCCNCC=Cc1ccc(Br)cc1)c1cccc2cnccc12,92.1 and 91.5,98.1 and 96.7,93.6 (inactive) and 99.1 (inactive),84.2 (inactive) and 136 (inactive)
C=CCCCCCCCCC(=O)O [10-Undecenoic acid],102,103,104 (inactive),105 (inactive)
COc1ccc(CCNCC(O)c2ccc(O)cc2)cc1OC (stereo not drawn) [R(-)-Denopamine],100,103,93.5 (inactive),105 (inactive)
COC1=C2CC(C)=c3c(C(C)=O)c(OC)c(O)c4c3c2c2c(cc(OC)c3c(OC)cc(O)c4c32)C(=O)C1=O [Hypocrellin B],101,95,97.1 (inactive),93.7 (inactive)
Cc1ccc(S(=O)(=O)C=CC#N)cc1,68.3 and 78.4,103 and 100,98.9 (inactive) and 92.5 (inactive),191 (active) and 104 (inactive)
CCC(C)C(O)C(C)C(=O)C(C)C=C(C)CC(C)C1OC(=O)C1CC (stereo unspecified) [Ebelactone B],102,104,99.9 (inactive),89.2 (inactive)
C[C@@H](Nc1ncnc2[nH]c(-c3ccc(O)cc3)cc12)c1ccccc1,66,64.8,108 (inactive),139 (inactive)
